# Results filed as inconclusive are left out. A call without a number means that no potency is given here. The source made the active and inactive calls. Unless noted, calls follow the shape of the dose curve; as a rule, active = well fitted curve in the direction sought with a large enough effect; inconclusive = small, poorly fitted or top-dose-only effect, or another doubt; inactive = no such curve, though single readings can be large; an effect the other way counts as inactive or inconclusive.
# Experiments:
# [1] = target: Phospholipid hydroperoxide glutathione peroxidase GPX4 (Homo sapiens) (UniProt P36969); experiment: Primary qHTS Assay for Inhibitors of Recombinant Selenoprotein Glutathione Peroxidase 4 (GPX4) (AID 1845192); details: outcome: dose series up to 50 µM unless noted; also: nearly all actives have a fitted effect of over 65% in size
# Sequence of Phospholipid hydroperoxide glutathione peroxidase GPX4 (Homo sapiens) (P36969 whole entry, looked up): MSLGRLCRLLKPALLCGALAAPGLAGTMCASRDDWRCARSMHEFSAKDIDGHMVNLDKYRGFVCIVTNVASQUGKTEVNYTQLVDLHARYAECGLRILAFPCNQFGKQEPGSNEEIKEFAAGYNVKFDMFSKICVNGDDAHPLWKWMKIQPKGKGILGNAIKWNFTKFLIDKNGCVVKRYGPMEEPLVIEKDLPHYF
# Summary of the method: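 NADPH consumption, followed by fluorescence at 340/450 nm between 0 and 15 min, reports GPX4 activity via coupled glutathione reductase (100 nM). Enzyme 200 nM was pre-exposed to compound 30 min; 0.5 mM cumene hydroperoxide and 1 mM GSH served as substrates.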
# Furin (Homo sapiens) = Furin (Homo sapiens) (UniProt P09958); experiment: Furin counterscreen qHTS for Zika virus inhibitors (AID 1347149); also: nearly all actives have a fitted effect of over 70% in size; also: potency is read from the fitted curve at half-maximal effect;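 as to activity change, negative = inhibition: purified recombinant full-length human furin enzyme at 5 nM; fluorescence gain from furin cutting a BOC-RVRR-AMC peptide substrate over 15 min; top concentration of the series differs between compounds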
# Sequence of Furin (Homo sapiens) (P09958 whole entry, looked up): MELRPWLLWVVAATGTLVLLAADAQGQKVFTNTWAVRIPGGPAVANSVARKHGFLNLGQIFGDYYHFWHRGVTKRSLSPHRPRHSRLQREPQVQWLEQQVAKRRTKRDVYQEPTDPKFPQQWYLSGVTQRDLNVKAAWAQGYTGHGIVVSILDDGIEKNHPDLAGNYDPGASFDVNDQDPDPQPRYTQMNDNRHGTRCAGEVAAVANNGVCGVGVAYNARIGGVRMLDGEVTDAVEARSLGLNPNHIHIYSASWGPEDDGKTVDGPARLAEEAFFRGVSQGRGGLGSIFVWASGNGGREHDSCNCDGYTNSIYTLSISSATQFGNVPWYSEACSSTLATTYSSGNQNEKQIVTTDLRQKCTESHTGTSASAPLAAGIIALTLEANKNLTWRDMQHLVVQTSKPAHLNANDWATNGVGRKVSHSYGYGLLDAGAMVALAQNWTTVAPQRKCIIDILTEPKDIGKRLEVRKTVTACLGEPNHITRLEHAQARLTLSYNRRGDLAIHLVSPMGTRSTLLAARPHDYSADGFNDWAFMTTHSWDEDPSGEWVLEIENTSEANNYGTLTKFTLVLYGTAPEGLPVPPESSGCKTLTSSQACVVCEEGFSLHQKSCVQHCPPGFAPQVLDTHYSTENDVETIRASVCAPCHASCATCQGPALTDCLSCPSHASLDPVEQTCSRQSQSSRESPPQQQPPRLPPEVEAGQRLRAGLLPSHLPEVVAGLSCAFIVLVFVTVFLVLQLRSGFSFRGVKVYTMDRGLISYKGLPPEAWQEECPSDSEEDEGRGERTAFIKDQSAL
# Summary of the method: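 Fluorogenic cleavage of BOC-RVRR-AMC (2 microM final, Km ~15 µM) was monitored (ex 340, em 450 nm) at 37C after 15 min RT preincubation of 5 nM furin with compounds in HEPES pH 7.0 buffer with CaCl2 and Triton X-100. Percent inhibition was fitted to a 4-parameter Hill curve.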
# [2] = qHTS for Inhibitors of Plasmodium falciparum (CP250) proliferation (AID 504320); also: potency is read from the fitted curve at half-maximal effect
# Summary of the method: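 Erythrocytes infected with P. falciparum line (0.3% parasitemia, 2.5% hematocrit final) incubated with compounds 72 h at 37 °C, 5% CO2; SYBR Green lysis buffer added, fluorescence read next day. Normalized to 0.29 uM artemisinin and DMSO.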
# [3] = target: Atrial natriuretic peptide receptor 1 (Homo sapiens) (UniProt P16066); experiment: Natriuretic polypeptide receptor (hNpr1) antagonism - Pilot CMLD screen (AID 1347052; calls by dose curve;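 also: HEK293 cells with hNpr1 stimulated by hNppA peptide at 0.1 nM; cGMP level read as GloSensor luciferase luminescence after agonist stimulation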)
# Sequence of Atrial natriuretic peptide receptor 1 (Homo sapiens) (P16066 whole entry, looked up): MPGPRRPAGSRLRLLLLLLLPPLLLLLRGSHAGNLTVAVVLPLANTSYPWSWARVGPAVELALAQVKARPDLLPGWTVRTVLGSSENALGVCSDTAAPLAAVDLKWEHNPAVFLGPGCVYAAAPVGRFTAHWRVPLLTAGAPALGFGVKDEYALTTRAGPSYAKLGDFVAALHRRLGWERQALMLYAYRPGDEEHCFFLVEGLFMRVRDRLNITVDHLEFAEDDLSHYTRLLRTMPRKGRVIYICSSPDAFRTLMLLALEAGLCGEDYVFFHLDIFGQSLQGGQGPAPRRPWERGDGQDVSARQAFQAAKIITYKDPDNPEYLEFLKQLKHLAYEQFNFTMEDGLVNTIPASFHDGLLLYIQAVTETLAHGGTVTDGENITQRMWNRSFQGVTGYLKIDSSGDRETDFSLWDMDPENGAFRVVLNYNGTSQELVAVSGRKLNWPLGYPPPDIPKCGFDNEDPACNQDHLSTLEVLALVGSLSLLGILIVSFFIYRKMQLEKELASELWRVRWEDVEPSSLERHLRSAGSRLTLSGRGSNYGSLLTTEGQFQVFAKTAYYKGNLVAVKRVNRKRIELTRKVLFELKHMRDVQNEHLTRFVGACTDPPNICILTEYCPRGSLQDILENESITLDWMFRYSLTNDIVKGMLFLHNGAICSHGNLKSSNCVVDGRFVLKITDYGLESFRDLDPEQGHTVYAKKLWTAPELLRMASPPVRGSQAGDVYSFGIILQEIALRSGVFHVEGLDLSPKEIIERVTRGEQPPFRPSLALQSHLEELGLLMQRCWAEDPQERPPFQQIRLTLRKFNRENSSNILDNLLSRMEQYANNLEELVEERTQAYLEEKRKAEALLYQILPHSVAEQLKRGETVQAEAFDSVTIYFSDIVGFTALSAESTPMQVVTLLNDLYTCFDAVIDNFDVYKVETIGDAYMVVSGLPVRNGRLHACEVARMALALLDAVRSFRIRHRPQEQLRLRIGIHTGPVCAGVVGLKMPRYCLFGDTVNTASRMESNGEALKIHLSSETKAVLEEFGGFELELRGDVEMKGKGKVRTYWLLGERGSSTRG
# [4] = target: Cytochrome P450 3A4 (Homo sapiens) (UniProt P08684); experiment: qHTS Assay for Inhibitors and Substrates of Cytochrome P450 3A4 (AID 884); also: nearly all actives have a fitted effect of over 50% in size; also: potency is read from the fitted curve at half-maximal effect
# Sequence of Cytochrome P450 3A4 (Homo sapiens) (P08684 whole entry, looked up): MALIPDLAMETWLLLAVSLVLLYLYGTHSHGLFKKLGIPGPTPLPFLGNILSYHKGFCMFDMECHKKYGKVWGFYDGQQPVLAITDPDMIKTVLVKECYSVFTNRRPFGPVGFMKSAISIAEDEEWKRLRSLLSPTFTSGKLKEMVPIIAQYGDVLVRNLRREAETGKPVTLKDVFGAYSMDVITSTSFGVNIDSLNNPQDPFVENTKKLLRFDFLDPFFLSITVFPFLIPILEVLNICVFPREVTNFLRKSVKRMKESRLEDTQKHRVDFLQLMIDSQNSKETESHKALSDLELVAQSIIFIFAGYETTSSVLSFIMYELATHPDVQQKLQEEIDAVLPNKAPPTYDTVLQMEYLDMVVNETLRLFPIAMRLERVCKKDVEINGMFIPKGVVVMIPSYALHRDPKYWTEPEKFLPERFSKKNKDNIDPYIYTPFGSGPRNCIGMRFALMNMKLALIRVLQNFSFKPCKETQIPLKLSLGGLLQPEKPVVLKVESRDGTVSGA
# Summary of the method: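 20 nM human CYP3A4 with 25 uM Luciferin-PPXE (at KM) in 200 mM KPO4, preincubated 10 min with compound; NADPH regeneration started a 60 min RT reaction. Luciferin detected by luminescence, normalized to 57 uM ketoconazole as full inhibition.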
# [5] = target: Cytochrome P450 3A4 (Homo sapiens) (UniProt P08684); experiment: qHTS Assay for Activators of Cytochrome P450 3A4 (AID 885); also: nearly all actives have a fitted effect of over 65% in size
# Summary of the method: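 20nM CYP3A4 + 25uM Luciferin-PPXE (=KM), 200mM KPO4; cpd 10 min RT; NADPH regen, 60 min RT; stop w/ detection buffer, 20 min; luminescence. Normalized to 57 uM ketoconazole.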
# [6] = system: Zika virus NS2B-NS3 protease (linked construct); experiment: Confirmatory screen NINDS AMC qHTS for Zika virus inhibitors (AID 1347152); also: nearly all actives have a fitted effect of over 70% in size; also: potency is read from the fitted curve at half-maximal effect;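 as to activity change, negative = inhibition: AMC fluorescence gain from cleaved Bz-Nle-KRR-AMC substrate over 15 min; top concentration of the series differs between compounds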
# Summary of the method: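 In this dose-response qHTS, AMC release from 10 microM Bz-Nle-KRR-AMC by 1 nM linked protease is measured over 15 minutes (about 20% conversion) at pH 8.0. Percent inhibition is fitted to a 4-parameter Hill curve.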
# [7] = system: Zika virus NS2B-NS3 protease (unlinked complex); experiment: Confirmatory screen GU AMC qHTS for Zika virus inhibitors (AID 1347153); also: nearly all actives have a fitted effect of over 70% in size
# Summary of the method: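 Noncovalent NS2B hydrophilic domain/NS3 protease complex (25 nM) in 10 mM Tris-HCl pH 8.0, 0.01% Tween 20 was preincubated 15 min at room temperature with compounds. Then 10 µM AMC substrate (Km 18.3 µM) was added; fluorescence was read over 15 min and fitted to a 4-parameter Hill equation.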
# [8] = system: Zika virus NS2B-NS3 protease; experiment: Primary screen GU AMC qHTS for Zika virus inhibitors (AID 1347154); also: potency is read from the fitted curve at half-maximal effect; nearly all actives have a fitted effect of over 70% in size
# Summary of the method: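 Fluorogenic AMC-substrate cleavage by noncovalent NS2B-NS3 protease complex (25 nM, pH 8.0 Tris buffer with Tween 20) followed for 15 minutes at room temperature (~20% conversion). Percent inhibition from ex340/em450 signal change, fitted by 4-parameter Hill equation.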
# [9] = Confirmatory screen NINDS Rhodamine qHTS for Zika virus inhibitors (AID 1347161); also: potency is read from the fitted curve at half-maximal effect; nearly all actives have a fitted effect of over 60% in size
# Summary of the method: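 Aprotinin served as in-plate control. Conditions: 25 nM linked NS2B-NS3, pH 8.0 Tris buffer, titrated compounds, 15 min preincubation and 15 min reaction with 1.5 microM Rhod110 substrate at room temperature.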
# [10] = system: Zika virus NS2B-NS3 protease (linked); experiment: 384 well plate NINDS AMC confirmatory qHTS for Zika virus inhibitors (AID 1347163); also: nearly all actives have a fitted effect of over 50% in size; also: potency is read from the fitted curve at half-maximal effect;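 as to activity change, negative = inhibition: linked protease at 5 30 or 60 nM final depending on run; fluorescence of AMC released from Ac-VKTGKR-AMC peptide cleaved by the protease; top concentration of the series differs between compounds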
# Summary of the method: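 Linked NS2B-NS3 protease (final 5 nM, 30 nM or 60 nM) was preincubated with compounds (final up to 1 mM) for ~15 minutes. Ac-VKTGKR-AMC substrate (final 30 microM) then reacted for 25 minutes at room temperature in the dark. Fluorescence (ex 355/em 460 nm) was normalized to no-enzyme and no-inhibitor controls.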
# [11] = system: Zika virus NS2B-NS3 protease (linked construct); experiment: 384 well plate NINDS Rhodamine confirmatory qHTS for Zika virus inhibitors (AID 1347164); also: nearly all actives have a fitted effect of over 65% in size; also: potency is read from the fitted curve at half-maximal effect; as to activity change, negative = inhibition: top concentration of the series differs between compounds
# Summary of the method: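 Compounds are incubated about 15 minutes with linked protease (5, 30 or 60 nM final). Rhodamine 110-tagged Ac-LKRR substrate (10 microM final) is added and fluorescence measured after 25 minutes.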
# [12] = HepG2 cells viability qHTS for Zika virus inhibitors (AID 1347168); also: potency is read from the fitted curve at half-maximal effect
# Summary of the method: (§1)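 Compounds were tested in concentration series on cells grown in DMEM containing 4% FBS. After 24 to 48 hours, cellular ATP was measured by luminescence with CellTiter Glo.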
# [13] = Primary qHTS for small molecule stabilizers of the endoplasmic reticulum resident proteome: Secreted ER Calcium Modulated Protein (SERCaMP) assay (AID 1508630)
# Summary of the method: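 GLuc-SERCaMP-expressing SH-SY5Y cells, pretreated 16 h with compound, are challenged with thapsigargin to empty ER calcium stores; after 4 h, coelenterazine is added directly to the medium and luminescence is imaged.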
# [14] = system: Zika virus NS2B-NS3 protease (unlinked); experiment: Optimization of GU AMC qHTS for Zika virus inhibitors: Unlinked NS2B-NS3 protease assay (AID 1347151); also: nearly all actives have a fitted effect of over 80% in size; also: potency is read from the fitted curve at half-maximal effect
# Summary of the method: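 Percent inhibition is derived from the 15-min change in AMC fluorescence, normalized against no-inhibitor and no-enzyme controls, then fitted to a 4-parameter Hill curve. Aprotinin was the intraplate control.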
# [15] = ZIKV-mCherry secondary qHTS for Zika virus inhibitors (AID 1347158); also: top concentration of the series differs between compounds
# Summary of the method: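 Vero, 5,000 cells/well, o/n 37 °C; cpd pin-transferred in DMSO; ZIKV-mCherry MOI 1, 48-72 h 37 °C; 32% PFA stock fix, Hoechst; imaged 10x DAPI/mCherry; mCherry+ threshold 450 RFU; % infection.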
# [16] = Vero cells viability qHTS for Zika virus inhibitors (AID 1347167); also: potency is read from the fitted curve at half-maximal effect
# Summary of the method: as §1
# [17] = Tertiary RLuc qRT-PCR qHTS assay for Zika virus inhibitors (AID 1347169); also: nearly all actives have a fitted effect of over 55% in size; also: potency is read from the fitted curve at half-maximal effect; as to activity change, negative = inhibition: top concentration of the series differs between compounds
# Summary of the method: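 Orthogonal cell-based infection assay using recombinant ZIKV-RLuc (Cambodian) in Vero cells; compound added prior to virus at MOI 1-2. Incubation lasts 48-72 hrs at 37 degrees C before live-cell Renilla substrate is added and luminescence measured.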
# [18] = Confirmation and Secondary Assay for Modulators of Hemoglobin Beta Chain Splicing at IVS2 654 locus (AID 910);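 also: HeLa cells stably carrying EGFP split by mutant beta-globin IVS2-654 intron; per-well total GFP intensity by laser scanning cytometry after 2-day treatment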
# Summary of the method: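 Readout: per-well total peak green fluorescence (488 nm ex, 500–520 nm em) from objects 5–250 µm, reflecting correct splicing of an EGFP-654 reporter. Compounds were applied for 2 days at 37 °C to overnight-plated HeLa EGFP-654 cells; controls were DMSO and 500 nM IVS2-654 PNA.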
# [19] = Confirmation and Secondary Assay for Modulators of Hemoglobin Beta Chain Splicing at IVS2 705 locus (AID 930);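 also: HeLa cells stably expressing the EGFP-705 splicing reporter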
# Summary of the method: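 Restored EGFP fluorescence after 2-day compound exposure reports splicing correction in IVS2-705 EGFP reporter HeLa cells; positive control was 500 nM splice-blocking PNA oligo. Signal measured as well total peak GFP intensity (488 nm excitation).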
# [20] = qHTS Assay for Lipid Storage Modulators (AID 1519; calls by dose curve); details: Drosophila S3 cells, BODIPY lipid droplet/cell ratio, laser cytometry, cells loaded with oleic acid
# Summary of the method: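 Cells seeded at 5,000 per well were treated with compounds over a concentration series and loaded with oleic acid (400 uM, as added). Lipid droplet fluorescence (488 nm excitation, 500-530 nm channel) was read by laser-scanning cytometry and normalized to 20 uM Triacsin C.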
# [21] = target: Ubiquitin carboxyl-terminal hydrolase 1 (Homo sapiens) (UniProt O94782); experiment: Inhibitors of USP1/UAF1: Pilot qHTS (AID 504865);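 also: rhodamine fluorescence freed from ubiquitin-rhodamine substrate followed over time; top concentration of the series differs between compounds; nearly all actives have a fitted effect of over 35% in size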
# Sequence of Ubiquitin carboxyl-terminal hydrolase 1 (Homo sapiens) (O94782 whole entry, looked up): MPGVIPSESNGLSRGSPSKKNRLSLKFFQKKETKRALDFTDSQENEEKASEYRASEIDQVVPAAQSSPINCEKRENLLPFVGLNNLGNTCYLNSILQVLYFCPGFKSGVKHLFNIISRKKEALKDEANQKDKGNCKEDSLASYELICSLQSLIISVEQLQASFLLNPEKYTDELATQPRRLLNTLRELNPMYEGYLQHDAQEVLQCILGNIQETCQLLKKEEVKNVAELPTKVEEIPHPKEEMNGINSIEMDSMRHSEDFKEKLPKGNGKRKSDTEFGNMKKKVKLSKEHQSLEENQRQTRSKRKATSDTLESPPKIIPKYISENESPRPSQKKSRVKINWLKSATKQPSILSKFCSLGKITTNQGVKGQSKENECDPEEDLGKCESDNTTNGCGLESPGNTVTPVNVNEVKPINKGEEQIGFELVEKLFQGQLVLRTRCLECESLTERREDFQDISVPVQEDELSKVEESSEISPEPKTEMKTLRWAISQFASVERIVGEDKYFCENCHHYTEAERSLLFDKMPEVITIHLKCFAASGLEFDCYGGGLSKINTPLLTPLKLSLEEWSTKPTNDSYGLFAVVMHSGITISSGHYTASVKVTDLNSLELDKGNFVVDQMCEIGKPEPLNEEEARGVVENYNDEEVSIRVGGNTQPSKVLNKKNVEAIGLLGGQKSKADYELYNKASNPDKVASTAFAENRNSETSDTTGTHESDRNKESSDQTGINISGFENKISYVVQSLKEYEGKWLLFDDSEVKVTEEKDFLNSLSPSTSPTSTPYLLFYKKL
# Summary of the method: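 Kinetic fluorescence assay: 1nM USP1/UAF1, 15 min compound preincubation, then 150nM Ub-Rho; 480/540 nm.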
smiles,measurement,setting,value
N.N.O=C(O)C1(C(=O)O)CCC1.[Pt+2],Potency,[1],inactive
O=S(=O)(N[C@H]1CO[C@H]2[C@@H]1OC[C@@H]2Nc1nccc(-c2ccc3c(c2)OCO3)n1)c1ccc2ccccc2c1,Potency,Furin (Homo sapiens),55.5 µM (active)
CCOc1ccc(C(=O)Nc2cccc(C(=O)OCc3cc(=O)n4nc(C5CC5)sc4n3)c2)cc1,Potency,Furin (Homo sapiens),52.7 µM (active)
O=C(CSc1ncccc1C(=O)Oc1ccccc1Cl)Nc1ccc(C(F)(F)F)cc1Cl,Potency,Furin (Homo sapiens),inactive
COC(=O)[C@@H]1CC[C@H](C)[C@@H](c2ccc(C)cc2)N1C(=O)c1ccc(C=NO[C@H](C)CN2CCCc3nc(C)c(C)cc32)cc1,Potency,[2],1.51 µM (active)
same,Potency,[3],inactive
CC(C)C(NC(=O)C(CCCN=C(N)N)NC(=O)NC(Cc1ccccc1)C(=O)O)C(=O)NC(C=O)CCCN=C(N)N (stereo not drawn),Potency,Furin (Homo sapiens),11.2 µM (active)
CCCCCCC#Cc1cc(OC)c(OC)cc1C(N1CC(C)c2ccccc21)N1CC(C)c2ccccc21 (stereo not drawn),Potency,[4],3.16 µM (active)
same,"activity change, positive = activation",[5],-88.3% [at 11.4 µM] (inactive)
same,Potency,[3],inactive
O=C1C2=C(Nc3ccccc3SC2c2ccc(Cl)c(Cl)c2)c2ccccc21 (stereo not drawn),Potency,Furin (Homo sapiens),inactive
O=C(COc1ccc(F)cc1)Nc1ccccc1C(=O)OCc1cc(=O)n2nc(C3CC3)sc2n1,Potency,Furin (Homo sapiens),inactive
CC(=O)Oc1cc2c(c(C)c1OC(C)=O)CC=C1[C@@]2(C)CC[C@@]2(C)[C@H]3C[C@](C)(C(=O)O)CC[C@]3(C)CC[C@]12C,Potency,Furin (Homo sapiens),inactive
same,Potency,[6],19.2 µM (active)
same,Potency,[7],21.5 µM (active)
same,Potency,[8],13.4 µM (active)
same,Potency,[9],3.49 µM (active)
same,Potency,[10],158 µM (active)
same,Potency,[11],35.5 µM (active)
same,Potency,[12],13.1 µM (active)
same,Potency,[13],inactive
Oc1cc2ccccc2c2ccccc12,Potency,Furin (Homo sapiens),inactive
same,Potency,[14],44.1 µM (active)
same,Potency,[15],inactive
same,Potency,[10],inactive
same,Potency,[11],447 µM (active)
same,Potency,[16],19 µM (active)
same,Potency,[17],6.02 µM (active)
O=C(O)c1ccc(-c2cccc(C(F)(F)F)c2)cc1,Potency,Furin (Homo sapiens),inactive
same,Potency,[6],inactive
same,Potency,[7],inactive
same,Potency,[15],inactive
same,Potency,[17],inactive
CN1CCN(C(=O)CCN2C(=O)/C(=C\c3ccccc3F)SC2=S)CC1,Potency,Furin (Homo sapiens),inactive
same,Potency,[14],49.4 µM (active)
same,Potency,[10],251 µM (active)
same,Potency,[11],inactive
same,Potency,[16],inactive
same,Potency,[12],inactive
same,Potency,[17],inactive
CC(C)CN1CC(COc2cccc(C(F)(F)F)c2)Oc2ccnc(-c3ccc(OCC(=O)O)cc3)c2C1=O (stereo not drawn),Potency,Furin (Homo sapiens),inactive
same,Potency,[6],inactive
same,Potency,[7],inactive
same,Potency,[11],141 µM (active)
same,Potency,[17],inactive
CC1O[C@@H](O[C@@H]2C(O)C[C@H](O[C@@H]3C(O)C[C@@H](OC4CC[C@@]5(C)C6CC(O)[C@@]7(C)C(C8=CC(=O)OC8)CC[C@@]7(O)C6CC[C@@H]5C4)OC3C)OC2C)CC(O)[C@H]1O (stereo partly drawn),Potency,[4],inactive
same,outcome,[18],inactive
same,outcome,[19],inactive
same,"activity change, negative = inhibition",[20]; at 57.5 µM (top of the series),7.91% (inactive)
same,max response,[20]; measured here: cell count channel max response,11.2%
same,max response,[20]; measured here: lipid channel max response,22.9%
same,Potency,[21],inactive
same,Potency,Furin (Homo sapiens),inactive
same,Potency,[14],inactive
same,Potency,[16],inactive
same,Potency,[17],1.17 µM (active)
COC(=O)[C@H](Cc1ccc(OC)cc1)NC(=O)[C@H]1CN(S(=O)(=O)c2ccccc2)CCN1S(=O)(=O)c1ccccc1,Potency,Furin (Homo sapiens),inactive
same,Potency,[6],inactive
same,Potency,[7],inactive
same,Potency,[17],inactive
O=C(Nc1cccc2ccccc12)O[C@@H]1CO[C@H]2[C@@H]1OC[C@@H]2NS(=O)(=O)c1cccc2cccnc12,Potency,Furin (Homo sapiens),inactive
same,Potency,[6],inactive
same,Potency,[7],inactive

# Source: PubChem BioAssay (NCATS)
